Source: the supplement of paper PMC12636033
± gives the standard deviation of the averaged measurements. The full ranking holds about 33,000 sequences; the median of “E-score (rank enrichment, -0.5 to 0.5)” is about -0.0068, and the highest 2% start at about 0.24. Shown is part of a subset that was picked to be rich in the highest values.

The sequences below were run on muMax20 (Max(13-93) K31hArg/K57hArg, M65Nle) (assay: PBM 8-mer E-score (E-score (rank enrichment, -0.5 to 0.5)); higher = stronger preferential binding).
Experimental: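 Protein binding microarray (universal PBM chip covering all 10-mers in fixed probe flanks) with chemically synthesized human Max(13-93) bHLH-LZ analogs (not full-length Max) bearing noncanonical residues (hArg, Tha, Aib, Nle at 65) and aromatic Cys staples. Read-out per 8-mer (and its reverse complement): E-score (rank-based enrichment, -0.5 to 0.5) and Z-score of median probe intensity.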

| Sequence | PBM 8-mer E-score |
| --- | --- |
| TGTATTAA | 0.184 ± 0.096 |
| CATGGTCG | 0.0286 ± 0.039 |
| CGTCGGAG | -0.1482 ± 0.0013 |
| GAAAACAC | 0.0158 ± 0.069 |
| CGGCGTCC | -0.114 ± 0.047 |
| CATAAAAA | 0.254 ± 0.044 |
| ACACATGT | 0.346 ± 0.023 |
| GAAGCTTA | 0.129 ± 0.018 |
| GTTGAACA | 0.031 ± 0.035 |
| GACGTGGC | -0.0512 ± 0.032 |
| CCATACAG | -0.0198 ± 0.047 |
| CTATCGTC | -0.0258 ± 0.024 |
| ACATGATA | 0.197 ± 0.045 |
| TCCCCTCA | 0.14 ± 0.1 |
| AGACTAAT | -0.0591 ± 0.045 |
| ATTTCACC | 0.0208 ± 0.092 |
| ATCAAAAA | 0.284 ± 0.035 |
| GTCAATGA | 0.0559 ± 0.0022 |
| AAAAGATT | 0.0851 ± 0.1 |
| ACACCGAT | -0.183 ± 0.16 |

| Sequence | PBM 8-mer E-score |
| --- | --- |
| TTAAGGAA | 0.0354 ± 0.0092 |
| CAGTGGGG | -0.0911 ± 0.22 |
| AATAATAG | 0.263 ± 0.024 |
| CACGTGAC | 0.459 ± 0.038 |
| GATAGTAA | 0.0883 ± 0.11 |
| CTTTTGTA | 0.151 ± 0.01 |
| ACGCTGAA | -0.171 ± 0.049 |
| AACTCAGT | -0.0615 ± 0.032 |
| TAGACTCA | -0.163 ± 0.0053 |
| GTACATAA | 0.175 ± 0.0024 |
| CTCCAAGC | -0.018 ± 0.00052 |
| CTATCACA | 0.169 ± 0.029 |
| CTGTAACA | 0.0977 ± 0.058 |
| CACGTTAG | 0.0823 ± 0.07 |
| AATGAATA | 0.275 ± 0.093 |
| CCTCGCTC | -0.0787 ± 0.12 |
| GCGTGATA | 0.174 ± 0.032 |
| CATAATAA | 0.216 ± 0.021 |
| GATTAGAA | 0.0438 ± 0.032 |
| AGGTTTAG | -0.0204 ± 0.08 |

| Sequence | PBM 8-mer E-score |
| --- | --- |
| ATTGTAAG | 0.16 ± 0.042 |
| CTATTTAA | 0.0343 ± 0.057 |
| ATGTGTAA | 0.204 ± 0.046 |
| CCTGTCGC | -0.224 ± 0.021 |
| ACGCACAA | 0.0465 ± 0.071 |
| CCTACAAC | 0.13 ± 0.0096 |
| ACGTGCAG | 0.252 ± 0.00027 |
| ACCTACTG | 0.118 ± 0.053 |
| AAAACAGT | 0.252 ± 0.029 |
| AACACGCG | 0.202 ± 0.042 |
| GATAATCA | 0.311 ± 0.07 |
| GTGAGTGA | -0.073 ± 0.17 |
| CCGGCAAA | -0.223 ± 0.11 |
| TAATAAAA | 0.246 ± 0.0097 |
| AAGTGATG | 0.129 ± 0.12 |
| ATATGATG | 0.193 ± 0.013 |
| CTAATGTA | 0.1481 ± 0.0014 |
| AAAGCAGA | 0.176 ± 0.01 |
